# In paper PMC5540273 (PLoS ONE, 2017):
# How the values were obtained:
# [1] = test system: PRKG1
# [2] = test system: RPS6KA4(Kin.Dom.1-N-terminal)
# [3] = test system: RIOK3
# [4] = test system: RIPK1
# [5] = test system: RIPK4
# [6] = test system: ROCK1
# [7] = test system: ROCK2
# [8] = test system: RPS6KA5(Kin.Dom.1-N-terminal)
# 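Also: kd values determined as follow-up on hits from a single-replicate KINOMEscan panel screen.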
smiles,measurement,setting,value
C[C@@H]1CCN(C(=O)CO)C[C@@H]1N(C)c1ncnc2[nH]ccc12,Kd,[1],> 10 µM
same,Kd,[2],> 10 µM
Nc1nc(-c2ccc3c(N)n[nH]c3c2)cc(N2CCC[C@@H](C(=O)Nc3ccccc3)C2)n1.O=C(O)C(F)(F)F.O=C(O)C(F)(F)F [GSK2288359],Kd,[3],0.57 µM
Nc1nccc2scc(-c3ccc4c(c3)CCN4C(=O)Cc3cc(F)ccc3F)c12 [GSK2587663],Kd,[4],0.57 µM
O=C(Nc1ccccc1F)NC1CCN(c2ccnc(Nc3ccc(F)cc3)n2)C1 (stereo not shown) [GSK1379722],Kd,[5],> 10 µM
Cl.Cl.c1ccc(-c2cc3ccncc3cc2OC2CCNCC2)cc1 [GSK1122999],Kd,[6],0.13 µM
same,Kd,[7],0.18 µM
NC(=O)c1sc(-n2cnc3ccccc32)cc1OCc1ccccc1F [GSK1024306],Kd,[6],0.46 µM
same,Kd,[7],0.47 µM
Fc1cccc(COc2ccc(Nc3ncnc4sc(-c5ccc[nH]5)cc34)cc2Cl)c1 [GW707818],Kd,[8],> 10 µM
